Screening results deposited in PubChem by several laboratories.
phage Ecoli inh: growth loss of phage-infected E. coli, primary screen, RecBCD inhibitor project, absorbance, with phage, HTS; inhibition, % at 11.9 µM; hit rate 0.26% among 360,000; in the data active = inhibition above about 11%
Tat transport: E. coli Tat export inhibitors, primary screen, MC4100, TorA-mCherry reporter, fluorescence, single point; inhibition, % at 10 µM; hit rate 0.036% among 340,000; AID 488895, 2010;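 active = mean replicate inhibition at least 50% and at least half of replicates individually reaching 50%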;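 also: exported cargo escapes ClpAP degradation while cytoplasmic cargo is degraded and loses fluorescence; 0% = median of neutral control wells and 100% = median of NaSCN control wells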
AddAB inh: growth inhibition of E. coli expressing H. pylori AddAB, primary screen, AddAB inhibitor project, absorbance | hit rate 0.29% among 330,000 | AID 435030, 2010 | inhibition, % at 11.9 µM; in the data active = inhibition above about 12%;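 also: 0% = vehicle wells of infected cells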
E coli growth-1: E. coli growth inhibition, primary screen, OD600; hit rate 0.21% among 330,000; OD600 absorbance (concentration not given with the values); Escherichia coli growth, 23 h; hits give low values;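 active = OD600 absorbance below the run mean of sample wells minus 3.6 SD, in any replicate, cut at about 0.56 in these data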
E coli growth-2: E. coli V3065 growth inhibition, primary screen, counter-screen for AddAB inhibitor project, absorbance, OD600. hit rate 0.27% among 330,000. AID 449728, 2010. inhibition, % at 11.9 µM. 18 h;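 active = inhibition above the campaign's mean inhibition across all tested compounds plus 3 SD, cut at about 9.9% in these data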;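 also: uninfected addAB+ strain grown without phage in ampicillin broth; 0% = DMSO wells and 100% = ciprofloxacin 0.95 µg/ml wells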
AddAB conf: growth loss of phage-infected E. coli expressing H. pylori AddAB, confirmation, AddAB inhibitor project, absorbance, E. coli V3065, T4 phage, triplicate. shares compounds with AddAB inh. OD; T4 phage with gene 2 nonsense mutations. inhibition, % at 11.9 µM. hit rate 64% among 880;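 active = mean inhibition above a set limit taken from the earlier primary screen, cut at about 13% in these data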;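 also: higher means less bacterial growth since AddAB block lets phage replicate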
RecBCD counter: growth loss of RecBCD+ E. coli with mutant T4 phage, counter-screen for AddAB inhibitor project, absorbance, V66 E. coli | shares compounds with AddAB inh | OD growth | hit rate 73% among 880 | inhibition, % at 11.9 µM;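 active = mean inhibition above the mean of solvent-only control wells plus 3 SD, cut at about 4% in these data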;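 also: optical density read after an 18 h incubation at 37 °C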
Bact viability: bacterial viability inhibition counter-screen, confirmation, counter-screen for AddAB inhibitor project, absorbance. shares compounds with AddAB inh. absorbance (AddAB counterscreen). inhibition, % at 11.9 µM. hit rate 35% among 880. AID 488956, 2010; in the data active = inhibition above about 25%
* = called active by the depositor. A selection: hits, their analogues and other compounds. The true share with any hit is near 0.51%.

`CCC(C=NNC(=O)C1COc2ccccc2O1)CC` (stereo not given) gave E coli growth-1 0.7.
Screening CC(C)NC(=S)NN=Cc1ccc(N2CCOCC2)cc1 returned E coli growth-1 0.67.
COc1cc(NS(=O)(=O)c2ccc(NC(=O)c3ccco3)cc2)nc(OC)n1 was read as phage Ecoli inh 1, Tat transport -2, AddAB inh 63*, E coli growth-1 0.71, E coli growth-2 4, AddAB conf 0, RecBCD counter 1 and Bact viability -3.
Screening COc1ccc(C2=CC(=O)CC(c3ccc(OC)cc3)C2)cc1 (stereo not given) returned phage Ecoli inh 2, Tat transport 0, AddAB inh 16*, E coli growth-2 10*, AddAB conf -4, RecBCD counter 1 and Bact viability -2.
`CCOc1ccc(NC(=O)CCC(=O)N2CCSc3ccccc32)cc1` gave phage Ecoli inh 4, Tat transport -1, AddAB inh 19*, E coli growth-1 0.74, E coli growth-2 -1, AddAB conf -3, RecBCD counter 0 and Bact viability -3.
CN(C)CCCCCNCCCNC(=O)C=NO was read as E coli growth-1 0.63.
For COC(=O)c1ccccc1-c1ccc(C=NNC(=O)c2cc3ccccc3o2)o1 the results were E coli growth-1 0.66.
Screening O=C(NC(c1ccc(Cl)cc1)c1c(O)ccc2ccccc12)c1ccccc1 (stereo not given) returned phage Ecoli inh 7, Tat transport 3, AddAB inh 14*, E coli growth-1 0.67, E coli growth-2 2, AddAB conf 1, RecBCD counter 2 and Bact viability -2.
`COc1cccc(Cn2nnc(C(=O)NCc3ccc(F)cc3)c2N)c1` gave phage Ecoli inh 4, Tat transport -4, AddAB inh 21*, E coli growth-1 0.74, E coli growth-2 9, AddAB conf 1, RecBCD counter 0 and Bact viability -4.
Screening NC1C2CN(c3nc4c(cc3F)c(=O)c(C(=O)O)cn4-c3ccc(F)cc3F)CC12 (stereo not given) returned Tat transport 109*, AddAB inh 100*, E coli growth-1 0.044*, E coli growth-2 98*, AddAB conf 99*, RecBCD counter 100* and Bact viability 101*.
For O=C(CN1C(=O)SC(=Cc2cccs2)C1=O)N1CCOCC1 the results were E coli growth-1 0.71.
`COc1ccc([N+](=O)[O-])cc1NC(=O)C(C)OC(=O)C1CCC1` (stereo not given) gave phage Ecoli inh 0, Tat transport -11, AddAB inh 98*, E coli growth-1 0.62, E coli growth-2 95*, AddAB conf -3, RecBCD counter -2 and Bact viability -5.
O=C(Cn1cc(C(=O)c2ccco2)c2ccccc21)Nc1ccccc1 was read as phage Ecoli inh 10, Tat transport -7, AddAB inh 17*, E coli growth-1 0.65, E coli growth-2 16*, AddAB conf 10, RecBCD counter 11* and Bact viability 12.
O=c1oc2ccccc2c(NC(c2ccccc2)c2ccccc2)c1[N+](=O)[O-] was read as phage Ecoli inh 3, Tat transport -13, AddAB inh 39*, E coli growth-1 0.7, E coli growth-2 6, AddAB conf 101*, RecBCD counter 5.3* and Bact viability 12.
O=C(O)c1ccc(-n2cccc2C=NNC(=O)c2cc3cc(Br)ccc3o2)cc1 was read as E coli growth-1 0.71.
`Cc1cccc(C(=O)Nc2ccc(C(=O)NN=Cc3ccc(C)o3)cc2)c1` gave E coli growth-1 0.71.
Screening Cc1nc(N=C(N)NC(=O)c2ccccc2)nc2ccccc12 returned E coli growth-1 0.66.
`CC1=NN(C(N)=S)C(=O)C1N=Nc1c(Br)cc(Br)cc1Br` (stereo not given) gave phage Ecoli inh 10, Tat transport 4, AddAB inh 14*, E coli growth-2 14*, AddAB conf 26*, RecBCD counter 13* and Bact viability 26*.
Screening CCC[C@@H](CN1CCC[C@H]1CN1C(N)=NC[C@H]1CC(C)C)N1C[C@@H]([C@H](C)CC)N(CCc2ccc(Cl)c(Cl)c2)C1=N returned phage Ecoli inh 4, Tat transport -1, AddAB inh 13*, E coli growth-1 0.078*, E coli growth-2 16*, AddAB conf -9, RecBCD counter 2 and Bact viability -7.
Cc1ccc(C=NNC(=O)CCSc2ccccc2)cc1 was read as E coli growth-1 0.7.
For COc1ccc(C=NNC(=O)C2CCCC2)cc1Br the results were E coli growth-1 0.63.
CC(=O)Nc1ccc(C(=O)OCC(=O)Nc2c(F)cccc2F)cc1 was read as phage Ecoli inh -1, Tat transport 2, AddAB inh 90*, E coli growth-1 0.72, E coli growth-2 74*, AddAB conf -1, RecBCD counter 0 and Bact viability -4.
Screening COCCNC(=S)NN=C(C)c1ccc2cc(OC)ccc2c1 returned E coli growth-1 0.7.
For COC(=O)c1cc(C(=O)OCC(=O)N(C)C2CCS(=O)(=O)C2)cc([N+](=O)[O-])c1 (stereo not given) the results were phage Ecoli inh 1, Tat transport 0, AddAB inh 22*, E coli growth-1 0.7, E coli growth-2 12*, AddAB conf -2, RecBCD counter -1 and Bact viability -2.
Screening COc1cc(C=NNC(=O)CCn2nc(C)cc2C)ccc1O returned E coli growth-1 0.66.
Screening O=C(N/N=C/C(Br)=C/c1ccccc1)c1ccncc1 returned phage Ecoli inh 4, Tat transport -8, AddAB inh 11 and E coli growth-2 3.
`O=C(Nc1ccc(Cl)cc1)Nc1ccc(S(=O)(=O)Nc2ncccn2)cc1` gave phage Ecoli inh 6, Tat transport 10, AddAB inh 0, E coli growth-1 0.59 and E coli growth-2 2.
